Among the test systems are HCT-15 colon; HT29 colon; SNB-75 CNS; SNB-19 CNS; U251 CNS; PC-3 prostate; SK-MEL-5 melanoma; UACC-62 melanoma; LOX IMVI melanoma; SK-MEL-28 melanoma; SK-MEL-2 melanoma; EKVX NSCLC; SN12C renal; UO-31 renal; TK-10 renal; ACHN renal; CAKI-1 renal; A498 renal; CCRF-CEM leukemia; MOLT-4 leukemia.
What all share (test): NCI-60 one-dose screen, 48 h (100 = growth as untreated, 0 = no growth, -100 = all killed)
Conditions in all cases: 10 µM unless noted

This is part of a sample that, as a whole, favours compounds with a hit. Of some 83,000 tested, about 20% had one in any assay.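 48-hour exposure, single concentration, 96-well plates; percent growth endpoint where 0 means no net growth. Active: below 10.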 Values without a mark were called inactive. The source made the active and inactive calls.

As to `O=C(O)c1cn(C2CC2)c2cc(N3CCN(C(=O)N/N=C/c4cccc5ccccc45)CC3)c(F)cc2c1=O`, the growth is 97.9% with HCT-15 colon; 105% with HT29 colon; 97% in the assay with SNB-75 CNS; 85.9% in the assay with SNB-19 CNS; 100% with U251 CNS; 105% with PC-3 prostate. Further, the growth with SK-MEL-5 melanoma is 94%; in the assay on UACC-62 melanoma, 88.7%; in the assay on LOX IMVI melanoma, 67.8%; with SK-MEL-28 melanoma, 98.1%; in the assay on SK-MEL-2 melanoma, 101%; in the assay on EKVX NSCLC, 102%. Further, the growth was 96.6% with SN12C renal; 80.1% in the assay with UO-31 renal; 94.1% with TK-10 renal; 101% in the assay on ACHN renal; 90.1% with CAKI-1 renal; 86.1% in the assay with A498 renal. The growth with CCRF-CEM leukemia is 112%; with MOLT-4 leukemia it was 100%.
As for `COc1nc(/C=C\Nc2ccc3c(c2)OCCOCCOCCOCCO3)nc(OC)n1`, the growth was 91.5% in the assay on HCT-15 colon; 99.5% in the assay on HT29 colon; 72.3% with SNB-75 CNS; 103% in the assay with SNB-19 CNS; 103% in the assay with U251 CNS; 99.4% in the assay on PC-3 prostate. Also, the growth with SK-MEL-5 melanoma is 97.5%; in the assay on UACC-62 melanoma, 93.3%; with LOX IMVI melanoma, 92.1%; in the assay on SK-MEL-28 melanoma, 104%; in the assay on SK-MEL-2 melanoma it was 108%; in the assay on EKVX NSCLC, 91.8%. Besides, the growth is 93.2% in the assay on SN12C renal; 79.5% in the assay with UO-31 renal; 81.9% with TK-10 renal; 99.8% in the assay on ACHN renal; 93.1% in the assay on CAKI-1 renal; 75.7% in the assay with A498 renal. Also, the figures for the growth in the assay with CCRF-CEM leukemia and with MOLT-4 leukemia were 118% and 107%, respectively.
Turning to `O=C(/C=C/C12c3ccccc3C(c3ccccc31)C1C(=O)NC(=O)C12)c1ccc(I)cc1` (stereo not given), the growth was 39.7% in the assay with HCT-15 colon; 29.6% in the assay with HT29 colon; 63.6% with SNB-75 CNS; 63.4% in the assay with SNB-19 CNS; 34.5% in the assay on U251 CNS; 34.5% in the assay with PC-3 prostate. Besides, the growth in the assay on SK-MEL-5 melanoma was 69.5%; in the assay with UACC-62 melanoma it was 51.9%; with LOX IMVI melanoma it was 37.8%; in the assay with SK-MEL-28 melanoma, 64%; in the assay on SK-MEL-2 melanoma, 56.7%; in the assay with EKVX NSCLC it was 66.1%. Besides, the growth in the assay with SN12C renal was 50.9%; in the assay with UO-31 renal it was 46.2%; with TK-10 renal, 66.7%; with ACHN renal, 67.6%; in the assay with CAKI-1 renal, 60.4%; with A498 renal it was 56.1%. The values for the growth in the assay with CCRF-CEM leukemia and with MOLT-4 leukemia were 1.53% (active) and 6.91% (active), respectively.
As to `CNCC[C@H](Oc1cccc2ccccc12)c1cccs1`, the growth is 101% with HCT-15 colon; 71.8% with HT29 colon; 61.5% with SNB-75 CNS; 97.8% with SNB-19 CNS; 85.3% in the assay on U251 CNS; 68.9% with PC-3 prostate. For the same compound, the growth in the assay with SK-MEL-5 melanoma was 93%; in the assay with UACC-62 melanoma, 91.3%; in the assay on LOX IMVI melanoma it was 74.1%; in the assay on SK-MEL-28 melanoma, 91.5%; in the assay on SK-MEL-2 melanoma, 104%; in the assay with EKVX NSCLC it was 78.9%. Further, the growth in the assay on SN12C renal was 79.1%; in the assay with UO-31 renal it was 63.7%; in the assay with TK-10 renal it was 90%; with ACHN renal it was 96.9%; with CAKI-1 renal it was 88.4%; in the assay with A498 renal, 111%. The growth was 91.9% in the assay with CCRF-CEM leukemia and 50.4% with MOLT-4 leukemia.
For `COc1cc(OC)c2c(=O)c3c(CC=C(C)C)cc(OC)c(O)c3oc2c1`, the growth is 59.8% in the assay with HCT-15 colon; 95.4% in the assay on HT29 colon; 60% in the assay with SNB-75 CNS; 92.7% with SNB-19 CNS; 85.1% in the assay with U251 CNS; 99.2% with PC-3 prostate. The growth in the assay with SK-MEL-5 melanoma was 76.4%; in the assay on UACC-62 melanoma, 75.2%; in the assay on LOX IMVI melanoma, 82%; in the assay on SK-MEL-28 melanoma, 88.4%; with SK-MEL-2 melanoma, 91.4%; in the assay on EKVX NSCLC it was 89.6%. Moreover, the growth in the assay with SN12C renal is 96%; in the assay with UO-31 renal it was 72%; in the assay on TK-10 renal it was 82.9%; with ACHN renal it was 79.7%; in the assay on CAKI-1 renal it was 75.3%; with A498 renal it was 67.7%. Besides, the growth with CCRF-CEM leukemia is 76.9%; in the assay on MOLT-4 leukemia, 66.4%.
For the compound `C=C(C)[C@@H]1CC[C@]2(COC3CCCCO3)CC[C@]3(C)[C@H](CC[C@@H]4[C@@]5(C)C=C(C=O)C(=O)C(C)(C)[C@@H]5CC[C@]43C)[C@@H]12` (stereo not given in full), the growth with HCT-15 colon is -30% (active); in the assay with HT29 colon, -54.2% (active); with SNB-75 CNS it was -16.3% (active); in the assay with SNB-19 CNS, -71.4% (active); with U251 CNS, -73.6% (active); in the assay on PC-3 prostate, -57.7% (active). Besides, the growth in the assay on SK-MEL-5 melanoma is -97.5% (active); in the assay on UACC-62 melanoma, -74.9% (active); with LOX IMVI melanoma, -88.9% (active); in the assay with SK-MEL-28 melanoma, -68.7% (active); in the assay with SK-MEL-2 melanoma, -40.9% (active); in the assay on EKVX NSCLC, -60% (active). Moreover, the growth was -48.8% (active) in the assay on SN12C renal; -86.8% (active) with UO-31 renal; -82.5% (active) in the assay on TK-10 renal; -59.2% (active) in the assay with ACHN renal; -40.8% (active) in the assay with CAKI-1 renal; -95% (active) in the assay on A498 renal. Moreover, the growth is -34.9% (active) in the assay with CCRF-CEM leukemia and 3.64% (active) with MOLT-4 leukemia.
For the compound `CCOC(=O)C1=C(CCl)N(C)C(=O)NC1c1ccc2c(c1)OCO2` (stereo not given), the growth in the assay on HCT-15 colon was 34.4%; in the assay with HT29 colon, 38.7%; with SNB-75 CNS, 28.8%; with SNB-19 CNS it was 84.5%; in the assay on U251 CNS, 68%; with PC-3 prostate it was 36.8%. Also, the growth in the assay on SK-MEL-5 melanoma was 81.9%; in the assay on UACC-62 melanoma, 73.2%; in the assay on LOX IMVI melanoma, 40.9%; with SK-MEL-28 melanoma it was 79%; with SK-MEL-2 melanoma, 58.8%; in the assay with EKVX NSCLC it was 71.9%. For the same compound, the growth with SN12C renal was 58.6%; in the assay with UO-31 renal, 69.5%; with TK-10 renal, 45.2%; in the assay on ACHN renal, 49.5%; in the assay with CAKI-1 renal, 36.7%; in the assay on A498 renal, 55.8%. Besides, the figures for the growth in the assay with CCRF-CEM leukemia and with MOLT-4 leukemia were 12% and 53.2%, respectively.
For `COc1cc2ncnc(Nc3ccc(S(=O)(=O)Nc4nccs4)cc3)c2cc1OCCCN1CCCC1`, the growth is 101% in the assay with HCT-15 colon; 107% in the assay with HT29 colon; 93.8% with SNB-75 CNS; 103% in the assay with SNB-19 CNS; 101% with U251 CNS; 100% in the assay on PC-3 prostate. Moreover, the growth in the assay with SK-MEL-5 melanoma is 105%; in the assay with UACC-62 melanoma it was 97.2%; with LOX IMVI melanoma, 98.9%; with SK-MEL-28 melanoma, 109%; with SK-MEL-2 melanoma, 114%; in the assay with EKVX NSCLC, 107%. Moreover, the growth was 99.9% with SN12C renal; 84.9% with UO-31 renal; 123% with TK-10 renal; 108% in the assay with ACHN renal; 100% with CAKI-1 renal; 104% with A498 renal. For the same compound, the values for the growth with CCRF-CEM leukemia and in the assay on MOLT-4 leukemia were 100% and 104%, respectively.

The values above are taken from PubChem BioAssay (NCI).
